Columns and labels:
Test in all cases: protein binding microarray; high values mean tight binding
Conditions in all cases: dsDNA, one strand shown
RELARELA (p65 homodimer) = RELARELA (p65 homodimer) (Homo sapiens, UniProt Q04206 1-307)
p50p50 homodimer = p50p50 homodimer (Homo sapiens, UniProt P19838 7-356)
p52p52 homodimer = target: T1, p52p52 homodimer (Homo sapiens, UniProt Q00653 4-332)
T1 sequence: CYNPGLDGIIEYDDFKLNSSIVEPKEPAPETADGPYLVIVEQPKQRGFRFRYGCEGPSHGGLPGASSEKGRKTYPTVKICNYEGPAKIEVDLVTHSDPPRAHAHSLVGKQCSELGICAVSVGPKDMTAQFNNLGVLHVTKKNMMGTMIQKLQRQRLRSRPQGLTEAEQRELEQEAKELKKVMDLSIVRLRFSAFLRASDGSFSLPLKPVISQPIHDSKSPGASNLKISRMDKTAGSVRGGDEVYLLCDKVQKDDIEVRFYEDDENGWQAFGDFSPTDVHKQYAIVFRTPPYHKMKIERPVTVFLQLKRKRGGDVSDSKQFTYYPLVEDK

[1] = target: RELA (p65) subunit of heterodimer;p50 subunit (Homo sapiens;Homo sapiens, UniProt Q04206;P19838 1-307;7-356)
[2] = target: RELA (p65) subunit of heterodimer;p52 subunit (Homo sapiens;Homo sapiens, UniProt Q04206;Q00653 1-307;4-332)
RELB subunit;p50 subunit = RELB subunit;p50 subunit (Homo sapiens;Homo sapiens, UniProt Q01201;P19838 120-401;7-356)
RELB subunit;p52 subunit = target: T2, RELB subunit;p52 subunit (Homo sapiens;Homo sapiens, UniProt Q01201;Q00653 120-401;4-332)
T2 sequence 1: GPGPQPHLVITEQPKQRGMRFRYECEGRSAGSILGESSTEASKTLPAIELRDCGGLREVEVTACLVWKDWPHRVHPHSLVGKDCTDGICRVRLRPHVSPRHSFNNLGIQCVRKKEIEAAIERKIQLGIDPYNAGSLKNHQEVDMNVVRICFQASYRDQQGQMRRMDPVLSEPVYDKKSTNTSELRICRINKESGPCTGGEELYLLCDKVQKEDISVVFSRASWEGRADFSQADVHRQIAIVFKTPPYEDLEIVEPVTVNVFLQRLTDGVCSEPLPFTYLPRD
T2 sequence 2: T1 sequence

[3] = target: C-Rel subunit;p50 subunit (Homo sapiens;Homo sapiens, UniProt Q04864;P19838 1-285;7-356)
[4] = target: T3, C-Rel subunit;p52 subunit (Homo sapiens;Homo sapiens, UniProt Q04864;Q00653 1-285;4-332)
T3 sequence 1: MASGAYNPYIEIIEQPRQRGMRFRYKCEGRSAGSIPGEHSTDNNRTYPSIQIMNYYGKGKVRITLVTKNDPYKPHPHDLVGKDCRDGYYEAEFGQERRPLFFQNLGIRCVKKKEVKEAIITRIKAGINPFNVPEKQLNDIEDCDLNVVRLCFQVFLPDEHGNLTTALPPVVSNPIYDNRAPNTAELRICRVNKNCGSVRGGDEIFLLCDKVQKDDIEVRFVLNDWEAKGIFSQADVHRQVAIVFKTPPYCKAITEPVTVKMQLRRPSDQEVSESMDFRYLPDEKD
T3 sequence 2: T1 sequence

Sequence of p50p50 homodimer (P19838 7-356): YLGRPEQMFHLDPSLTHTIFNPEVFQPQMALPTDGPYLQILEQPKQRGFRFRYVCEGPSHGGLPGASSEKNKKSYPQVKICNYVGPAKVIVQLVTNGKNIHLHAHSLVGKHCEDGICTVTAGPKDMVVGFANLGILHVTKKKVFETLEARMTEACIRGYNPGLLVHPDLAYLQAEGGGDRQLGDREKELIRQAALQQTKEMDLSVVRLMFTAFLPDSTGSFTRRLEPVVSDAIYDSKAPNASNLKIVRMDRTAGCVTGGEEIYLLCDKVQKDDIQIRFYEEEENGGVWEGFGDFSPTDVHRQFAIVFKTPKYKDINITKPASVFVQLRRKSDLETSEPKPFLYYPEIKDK
Sequence of RELARELA (p65 homodimer) (Q04206 1-307): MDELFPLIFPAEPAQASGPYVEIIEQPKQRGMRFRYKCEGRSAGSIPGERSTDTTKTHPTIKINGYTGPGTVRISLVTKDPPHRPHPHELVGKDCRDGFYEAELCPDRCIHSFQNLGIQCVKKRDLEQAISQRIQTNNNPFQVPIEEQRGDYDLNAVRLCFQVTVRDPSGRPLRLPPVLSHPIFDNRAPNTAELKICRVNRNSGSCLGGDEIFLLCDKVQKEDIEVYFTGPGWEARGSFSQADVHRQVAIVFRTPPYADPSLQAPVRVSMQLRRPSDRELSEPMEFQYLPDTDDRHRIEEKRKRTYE
Sequence of RELA (p65) subunit of heterodimer;p50 subunit (Q04206 1-307, chain 1 of 2): as the sequence (Q04206 1-307) above
Sequence of RELA (p65) subunit of heterodimer;p50 subunit (P19838 7-356, chain 2 of 2): as the sequence (P19838 7-356) above

Sequence | binding signal (RELARELA (p65 homodimer)) [z-score] | binding signal (p50p50 homodimer) [z-score] | binding signal (p52p52 homodimer) [z-score] | binding signal [1] [z-score] | binding signal [2] [z-score] | binding signal (RELB subunit;p50 subunit) [z-score] | binding signal (RELB subunit;p52 subunit) [z-score] | binding signal [3] [z-score] | binding signal [4] [z-score]
CGGAGGTTCCC | 1.2 | -0.355 | -0.258 | 0.387 | -0.0508 | -0.291 | -0.115 | 0.126 | -0.0163
CAAGGCCCCCT | -1.53 | 0.645 | 0.212 | 0.0559 | 0.254 | 0.314 | 0.508 | -0.126 | -0.139
AGAGGTGTCCT | -0.184 | -1.69 | -0.541 | -0.927 | -0.707 | -0.854 | -0.664 | -1.22 | -0.658
CAAATCTCCCT | 0.0987 | 1.24 | 0.832 | 1.06 | 1.05 | 1.35 | 1.4 | 0.664 | 1.06
GAGAGGTCCCT | 0.699 | 0.517 | 0.431 | 0.364 | 0.0823 | 0.659 | 0.436 | 0.182 | 0.0392
CAGATAGCCCT | -0.575 | -1.02 | -0.544 | -0.662 | -0.763 | -0.804 | -0.675 | -1.23 | -0.828
GAAGTACCCCC | 0.109 | 1.25 | 0.815 | 1.31 | 1.14 | 1.27 | 1.33 | 0.887 | 0.946
CGAGGGCCCCC | -0.934 | 0.101 | -0.0825 | 0.0405 | -0.0107 | 0.199 | 0.202 | -0.0359 | 0.137
CGATAAGCCCC | -0.417 | 0.756 | 0.22 | 0.383 | 0.238 | 0.334 | 0.409 | 0.25 | 0.31
CAATAATCCCT | -0.146 | 0.635 | 0.735 | 0.226 | 0.493 | 0.496 | 0.698 | 0.212 | 0.284
CAGGGGATCCC | 1.59 | 1.03 | 1.66 | 1.73 | 1.49 | 1.12 | 1.18 | 0.893 | 1.42
AGAAGATTCCT | 0.055 | -1.1 | -0.567 | -0.642 | -0.681 | -0.914 | -0.843 | -0.495 | -0.373
CGAGAAATCCC | 1.4 | 0.819 | 0.839 | 0.872 | 0.718 | 0.773 | 0.543 | 0.883 | 0.451
CGGGAACCCCC | 2.26 | 0.986 | 2.98 | 2.47 | 2.46 | 1.67 | 2.34 | 2.01 | 2.86
CAGTGGGTCCT | -0.388 | -1.79 | -0.509 | -1.1 | -0.79 | -0.698 | -0.708 | -1.36 | -1.08
GGAGATATCCT | -0.481 | -1.23 | -0.703 | -0.874 | -0.798 | -1.04 | -0.872 | -1.35 | -0.82
GAAGTTGTCCT | -0.136 | -1.05 | -0.601 | -0.859 | -0.716 | -0.826 | -0.62 | -0.931 | -0.642
CAAGGTTCCCC | 0.544 | 1.15 | 1.29 | 1.68 | 1.31 | 1.5 | 1.58 | 1.36 | 1.06
CAAGACGCCCT | -0.812 | -2.01 | -0.745 | -0.983 | -0.966 | -1.04 | -0.904 | -1.34 | -0.839
CAATATACCCC | -0.012 | 0.317 | 0.195 | 0.199 | 0.442 | 0.428 | 0.992 | 0.384 | 0.51
GGATAAATCCC | 0.859 | 0.48 | 0.567 | 0.64 | 0.582 | 0.489 | 0.482 | 0.867 | 0.396
GAATAGACCCT | -0.683 | -0.579 | -0.346 | -0.545 | -0.606 | -0.679 | -0.749 | -1.19 | -0.574

— publication PMC3218832
